# CDC25B CDK2 inh: primary biochemical HTRF screen for blockers of M-phase inducer phosphatase 2 binding to CDK2/cyclin A | P30305+P24941 | z-score (no concentration beside the values) | HTRF CDC25B-CDK2/CyclinA binding, anti-His/anti-Flag; stronger effect = higher value | actives 0.72% (n = 94,000); in the data active = z-score above about 3.2
# TAR Tat displ: TAR RNA-Tat peptide displacers, HIV-1, primary screen, biochemical, FRET, FAM/TAMRA-labeled Tat; HIV-1 TAR RNA, Tat peptide displacement FRET; stronger effect = higher value; z-score (no concentration beside the values); actives 0.6% (n = 100,000); AID 1259389, 2018; active = z-score of 3 or more in at least 2 runs
# Active calls of the source: *; x = not tested or not shown. The list is not random: actives were taken first. Their share in the collection is about 0.9%.
SMILES,CDC25B CDK2 inh,TAR Tat displ
CC1=C(C(=O)OCC2CCCO2)C(c2ccccc2F)C2=C(CC(C)(C)CC2=O)N1 (stereo not given),-0.72,0.14
Cc1cc(C)cc(NC(=O)N2Cc3cccn3-c3ccccc32)c1,x,0.5
CCOC(=O)c1sc(=S)n(-c2ccc(OC)cc2)c1N,16.5*,1.14
O=C(O)c1ccc(-c2cc(C(=O)O)c3c(-c4ccccc4)[nH]nc3n2)cc1,x,1.84
O=C1CCSc2ccc(S(=O)(=O)N3CCC(N4CCCCC4)CC3)cc2N1,x,-0.06
Cc1ccc(-c2nn3c(C)nnc3s2)cc1,-0.67,0.49
O=S(=O)(c1ccc2ccccc2c1)N1CCN(Cc2ccc3c(c2)OCO3)CC1,-0.97,9.03*
O=C(O)c1ccccc1Nc1cc(N2CCCC2)c2noc3c2c1C(=O)c1ccccc1-3,2.44,7.52*
Fc1ccc(C(Nc2ccc3c(c2)OCO3)c2nnc(-c3ccccc3)o2)c(Cl)c1 (stereo not given),x,0.58
COCCOC(=O)c1c(C)oc2ccc(NS(=O)(=O)c3cc(C)ccc3C)cc12,-3.5,x
Cc1ccc(NC(=O)c2nccnc2C(=O)O)cc1,-0.79,x
CCOc1ccc(C2=C/C(=C/c3cc(OC)c(OC)cc3[N+](=O)[O-])C(=O)O2)cc1,-3.74,x
CSc1nc(N)nc2sc3c(O)cc(=O)[nH]c3c12,6.46,11.1*
COc1ccc(S(=O)(=O)c2c(C(=O)c3ccccc3)cnc3ccc(OC)cc23)cc1,-0.9,-2.08
O=C1CC(c2ccccc2F)C2=C(CC(c3ccccc3Cl)CC2=O)N1 (stereo not given),-1.38,1.35
CCOC(=O)c1nc2ccccc2n(C)c1=O,23*,-1.32
O=C(O)c1cc2ncc(Br)cn2n1,x,17.9*
Oc1ccc2ncccc2c1C(Nc1ccccn1)c1cccc(Cl)c1 (stereo not given),14.7*,1.39
CC1CN(Cc2c(O)ccc3c(=O)c(-c4ccccc4)c(C(F)(F)F)oc23)CC(C)O1 (stereo not given),0.01,0.4
O=c1c(NC2CCCCC2)c(-c2ccccc2)c1=O,x,1.14
C=CCOC(=O)C1C(c2ccc(OC)c(OC)c2)c2c([nH][nH]c2=O)CC1(C)O (stereo not given),0.18,0.68
CCCCCOc1ccc(CN2C(=O)C(=O)c3cc(C)ccc32)cc1,-1.66,0.78
O=c1ccc(-c2ccc(S(=O)(=O)Nc3ccc(Br)cc3F)o2)n[nH]1,x,18.2*
COc1cccc(C2CC(=O)N3CN(C4CCCCC4)CSC3=C2C#N)c1 (stereo not given),5.28*,-0.12
c1csc(-c2nn3cnnc3s2)c1,-0.82,0.39
SMILES,CDC25B CDK2 inh,TAR Tat displ
COc1ccc2nc(NC(=O)c3nn(-c4cccc(Cl)c4)ccc3=O)sc2c1,1.96,0.02
Cc1ccc(-c2cnnc(-n3nc(C)c4c3NC(=O)CC4c3cc(F)ccc3F)n2)cc1 (stereo not given),-1.77,1.91
Cc1ccc(CSc2nc(-c3cccs3)nc3cc(=O)[nH]n23)cc1,x,0.81
COc1ccc(C(=O)Oc2cc(=O)oc3ccccc23)cc1OC,-1.39,x
Cc1ccc(C(CNC(=O)c2oc3ccc(Cl)cc3c2C)N2CCN(C)CC2)o1 (stereo not given),-0.83,1.44
CN(Cc1ccccc1)c1nnc(NC(=O)Nc2ccc3c(c2)OCCO3)s1,-0.57,3.63
Cc1ccc(OCc2cc(=O)n3nc(-c4ccccc4)sc3n2)cc1C,1.73,4.47*
COc1ccc(-c2coc3cc(O)ccc3c2=O)c(OC)c1O,x,0.53
COC(=O)c1ccc(N2CSC3=C(C#N)C(c4ccc(C)cc4)CC(=O)N3C2)cc1 (stereo not given),15.6*,1.34
O=C(O)c1cc(-c2ccccc2)nc2n[nH]c(-c3ccccc3)c12,x,0.44
CCOC(=O)c1ccc(N2CSC3=C(C#N)C(c4ccc(SC)cc4)CC(=O)N3C2)cc1 (stereo not given),5.1*,-2.3
COCCCNc1nc2c(S(=O)(=O)c3ccccc3)nnn2c2ccccc12,-1.88,1.11
C[C@H]1c2cccc(O)c2C(O)=C2C(=O)[C@]3(O)C(O)=C(C(N)=O)C(=O)[C@@H](N(C)C)[C@@H]3[C@@H](O)[C@@H]21,-0.66,23.7*
CN(CC1CCCO1)S(=O)(=O)c1ccc(C(=O)Nc2sc3c(c2C(N)=O)CCC3)cc1 (stereo not given),x,7.58*
O=C(O)COc1ccc2c(c1)C(=O)c1cc(OCC(=O)O)ccc1-2,-0.19,7.22*
CCN(Cc1cc2cc(C)ccc2[nH]c1=O)S(=O)(=O)c1ccc(C)cc1,-2.46,0.92
COc1ccccc1-n1cnc2cc(Nc3nnc(C)c4ccccc34)ccc21,-3.07,2.1
CCOC(=O)c1nc2ccccc2n(C(C)=O)c1=O,19.4*,0.02
CCCn1c(=O)c2sccc2n2c(CCCC(=O)N3CCC(C(=O)OCC)CC3)nnc12,x,-0.21
CC(=O)N1CCN(CCn2c(C)c3c(=O)n(-c4nc5ccccc5s4)[nH]c3cc2=O)CC1,-0.61,0.25
COCCn1c(C2CC(=O)N(c3cccc(Cl)c3)C2)nc2ccccc21 (stereo not given),-1.67,0.87
